PubChem BioAssay (NCATS)
Inconclusive results are not listed. Active and inactive are the calls of the source. Unless noted, calls come from the whole dose curve; as a rule, active = well fitted curve in either direction with a large enough effect (not every such curve was filed as active); inconclusive = small, poorly fitted or top-dose-only effect, or another doubt; inactive = flat fitted curve, though single readings scatter.

Assays:
[1] = AP1 Signaling Pathway (AID 357); settings: ME-180 AP-1-bla reporter, EGF-induced, beta-lactamase ratio, 5 h; at 17.2 µM (top of the series) unless noted;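 note: ME-180 reporter cells stimulated with EGF at its EC50 level; % is set by controls: 0 for no effect and ±100 for the full control effect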
How it was run: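 AP-1-bla ME-180 cells, Opti-MEM + 0.5% dialyzed FBS, plated overnight 37 °C. Cpd titration + EC50 EGF, 5 h 37 °C. CCF4 2.5 h RT; ex 405, em 460/530 ratio → %activity, AC50.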

[2] = NFAT Signaling Pathway (AID 444); settings: Jurkat NFAT-bla M1, carbachol, beta-lactamase ratio, 5 h; at 17.2 µM (top of the series) unless noted;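 note: carbachol stimulus at about its EC50 of 1 µM final; % is set by controls: 0 for no effect and ±100 for the full control effect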
How it was run: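 Jurkat cells carrying an NFAT-driven β-lactamase reporter and co-transfected muscarinic M1 receptor were treated with compound plus carbachol (1 uM final, an EC50 level) for 5 h at 37 °C. CCF4 loading followed for 1 h at RT; 460/530 nm ratio gave %activity.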

[3] = Stat Signaling Pathway (AID 446); settings: ME-180 SIE beta-lactamase reporter, IL-6 stimulated, 5 h; at 17.2 µM (top of the series) unless noted;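 note: ME-180 cervical cancer cells given 40 pM IL-6 alongside compound; SIE-controlled beta-lactamase reporter measured as 460/530 nm FRET emission ratio; % is set by controls: 0 for no effect and ±100 for the full control effect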
How it was run: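 Reporter line: ME-180 cervical carcinoma, SIE-beta-lactamase. Treatment: compound with 40 pM IL-6, 5 hrs, 37 C, in low-serum OPTI-MEM with 10 mM HEPES pH 7.3. Detection: 460/530 nm fluorescence.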

[4] = molecular target: Cytochrome P450 1A2 (Homo sapiens) (UniProt P05177); assay: p450-cyp1a2 (AID 410; calls by dose curve;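 note: -100% = full effect of reference inhibitor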)
Cytochrome P450 1A2 (Homo sapiens), sequence (P05177 whole entry, looked up): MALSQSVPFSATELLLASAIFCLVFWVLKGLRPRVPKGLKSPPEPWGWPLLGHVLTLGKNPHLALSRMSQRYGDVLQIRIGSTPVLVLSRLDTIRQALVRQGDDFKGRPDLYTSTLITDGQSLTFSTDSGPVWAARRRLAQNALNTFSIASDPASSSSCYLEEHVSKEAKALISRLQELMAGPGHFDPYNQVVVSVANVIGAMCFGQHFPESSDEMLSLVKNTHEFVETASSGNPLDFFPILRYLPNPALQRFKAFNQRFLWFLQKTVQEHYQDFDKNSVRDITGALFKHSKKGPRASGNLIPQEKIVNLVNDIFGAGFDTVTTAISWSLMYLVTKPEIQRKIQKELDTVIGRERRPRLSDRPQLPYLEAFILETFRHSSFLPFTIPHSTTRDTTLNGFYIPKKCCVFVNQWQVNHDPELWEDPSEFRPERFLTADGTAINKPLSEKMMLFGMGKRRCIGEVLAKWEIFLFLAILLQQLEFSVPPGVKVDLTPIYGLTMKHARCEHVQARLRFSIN
How it was run: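 20nM CYP1A2 with 100uM Luciferin-ME (at Km) in 100mM KPO4; compound preincubated 10 min, NADPH regeneration added, 60 min at room temperature. Luciferin quantified by luminescence after detection reagent; normalized to 57 uM furafylline.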

[5] = molecular target: Glucocorticoid receptor (Homo sapiens) (UniProt P04150); assay: GR-GFP Redistribution (AID 450;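 active = compounds whose dose series gives a full or clear partial fitted curve of increased nuclear translocation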; note: potency is the fitted concentration of half-maximal effect)
Glucocorticoid receptor (Homo sapiens), sequence (P04150 whole entry, looked up, the tested form may be a part): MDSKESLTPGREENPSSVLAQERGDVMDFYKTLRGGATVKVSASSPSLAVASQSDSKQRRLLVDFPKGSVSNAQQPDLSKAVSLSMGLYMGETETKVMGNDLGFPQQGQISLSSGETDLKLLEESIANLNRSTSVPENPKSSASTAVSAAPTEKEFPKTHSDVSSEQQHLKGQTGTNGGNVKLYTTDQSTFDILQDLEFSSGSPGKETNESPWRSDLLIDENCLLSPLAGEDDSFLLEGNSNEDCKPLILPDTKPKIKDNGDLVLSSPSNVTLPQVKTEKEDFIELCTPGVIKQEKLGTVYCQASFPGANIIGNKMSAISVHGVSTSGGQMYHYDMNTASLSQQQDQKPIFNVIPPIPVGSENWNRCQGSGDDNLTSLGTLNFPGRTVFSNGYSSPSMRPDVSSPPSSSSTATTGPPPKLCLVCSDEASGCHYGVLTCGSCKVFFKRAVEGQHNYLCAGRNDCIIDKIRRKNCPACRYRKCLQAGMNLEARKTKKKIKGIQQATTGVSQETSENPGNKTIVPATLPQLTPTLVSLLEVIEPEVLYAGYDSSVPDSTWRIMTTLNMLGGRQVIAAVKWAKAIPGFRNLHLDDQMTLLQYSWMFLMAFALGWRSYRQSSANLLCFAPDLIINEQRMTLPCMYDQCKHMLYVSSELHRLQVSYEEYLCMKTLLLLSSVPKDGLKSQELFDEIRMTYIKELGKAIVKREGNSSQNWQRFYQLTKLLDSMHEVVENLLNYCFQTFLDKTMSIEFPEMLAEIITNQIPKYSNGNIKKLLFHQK

[6] = molecular target: Glucocorticoid receptor (Homo sapiens) (UniProt P04150); assay: GR-EFC Redistribution (AID 451; calls by dose curve; note: potency is the fitted concentration of half-maximal effect); settings: CHO-K1 GR-EFC translocation, beta-gal luminescence, 2 h
How it was run: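 CHO-K1 cells stably expressing nuclear-localized β-gal enzyme acceptor and GR fused C-terminally to the enzyme donor fragment; ligand-driven nuclear translocation restores β-gal by complementation. Compounds titrated up to 46 uM final, 2 h at 37 °C; luminescence read.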

[7] = molecular target: 3',5'-cyclic-AMP phosphodiesterase 4B (Homo sapiens) (UniProt Q07343); assay: qHTS Assay for Inhibitors of PDE-IV (AID 607; active = well fitted activation curve with a large enough effect in the main read-out, with a control signal flat, not every such curve was filed as active; note: % of control where 0% means no effect)
3',5'-cyclic-AMP phosphodiesterase 4B (Homo sapiens), sequence (Q07343 whole entry, looked up): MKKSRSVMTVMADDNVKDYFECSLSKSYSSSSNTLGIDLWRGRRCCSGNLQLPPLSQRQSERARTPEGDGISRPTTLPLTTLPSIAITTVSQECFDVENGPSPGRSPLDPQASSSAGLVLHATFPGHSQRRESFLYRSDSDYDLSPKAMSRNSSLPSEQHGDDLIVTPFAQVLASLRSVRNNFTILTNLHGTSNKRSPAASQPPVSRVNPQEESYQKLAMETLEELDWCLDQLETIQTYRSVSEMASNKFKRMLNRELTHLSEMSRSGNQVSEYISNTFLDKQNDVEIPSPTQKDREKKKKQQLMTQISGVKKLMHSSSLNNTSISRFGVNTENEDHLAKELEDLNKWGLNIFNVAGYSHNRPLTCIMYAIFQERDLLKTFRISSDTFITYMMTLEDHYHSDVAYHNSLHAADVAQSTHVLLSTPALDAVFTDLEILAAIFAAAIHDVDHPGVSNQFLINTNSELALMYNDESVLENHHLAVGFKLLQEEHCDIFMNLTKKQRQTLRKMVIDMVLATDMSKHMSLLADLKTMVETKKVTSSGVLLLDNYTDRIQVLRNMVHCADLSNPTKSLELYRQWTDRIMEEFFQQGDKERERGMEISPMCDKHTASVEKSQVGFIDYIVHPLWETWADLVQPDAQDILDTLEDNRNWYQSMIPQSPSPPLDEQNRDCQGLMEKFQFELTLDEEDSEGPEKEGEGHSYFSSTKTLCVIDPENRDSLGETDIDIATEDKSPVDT
How it was run: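 Cell-based read-out of cAMP via a modified cyclic nucleotide-gated channel and membrane potential dye (535/590 nm) in HEK293 cells expressing PDE4 endogenously. Compounds tested up to 22.9 uM final; 100 uM RO 20-1724 reference.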

[8] = molecular target: Cytochrome P450 2C9 (Homo sapiens) (UniProt P11712); assay: qHTS Assay for Inhibitors and Substrates of Cytochrome P450 2C9 (AID 883; active = well fitted curve in the direction sought with a large enough effect; an effect the other way counts as inactive or inconclusive; note: % is set by controls: 0 for no effect and ±100 for the full control effect; nearly all actives have a fitted effect of over 60% in size)
How it was run: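 Human CYP2C9 (10nM) hydroxylated Luciferin-H (100uM, at its KM) to luciferin in 25mM KPO4. Compound was preincubated 10 min at 37C, then NADPH regeneration started a 60 min reaction at 37C. Luminescence was read after detection reagent, normalized to 57uM sulphaphenazole.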

[9] = molecular target: Cytochrome P450 2D6 (Homo sapiens) (UniProt P10635); assay: qHTS Assay for Inhibitors and Substrates of Cytochrome P450 2D6 (AID 891; active = well fitted curve in the direction sought with a large enough effect; an effect the other way counts as inactive or inconclusive; note: potency is the fitted concentration of half-maximal effect; nearly all actives have a fitted effect of over 60% in size)
Cytochrome P450 2D6 (Homo sapiens), sequence (P10635 whole entry, looked up): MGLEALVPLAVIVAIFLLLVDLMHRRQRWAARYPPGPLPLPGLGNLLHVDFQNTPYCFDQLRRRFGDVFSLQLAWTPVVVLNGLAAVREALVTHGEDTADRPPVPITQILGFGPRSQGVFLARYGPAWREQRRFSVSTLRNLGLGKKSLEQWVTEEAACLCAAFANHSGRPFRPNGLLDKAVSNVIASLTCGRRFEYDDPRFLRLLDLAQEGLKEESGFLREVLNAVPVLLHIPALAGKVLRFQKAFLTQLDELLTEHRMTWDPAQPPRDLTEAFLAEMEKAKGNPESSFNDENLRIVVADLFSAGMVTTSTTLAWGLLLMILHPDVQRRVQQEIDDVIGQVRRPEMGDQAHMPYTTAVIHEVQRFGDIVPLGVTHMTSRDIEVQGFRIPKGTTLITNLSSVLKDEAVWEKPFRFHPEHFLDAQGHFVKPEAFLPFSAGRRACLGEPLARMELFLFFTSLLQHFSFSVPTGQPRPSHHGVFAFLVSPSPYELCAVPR
How it was run: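 Human CYP2D6 (5 nM) with 30 uM Luciferin-ME EGE (at Km) in 100 mM KPO4, compound preincubated 10 min, then NADPH regeneration system for 60 min at room temperature. Luciferin read by luminescence; normalized to 1.43 uM quinidine.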

[10] = molecular target: Cytochrome P450 2C19 (Homo sapiens) (UniProt P33261); assay: qHTS Assay for Inhibitors and Substrates of Cytochrome P450 2C19 (AID 899; active = well fitted curve in the direction sought with a large enough effect; an effect the other way counts as inactive or inconclusive; note: % is set by controls: 0 for no effect and ±100 for the full control effect; nearly all actives have a fitted effect of over 60% in size)
How it was run: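 Human CYP2C19 (5nM) with Luciferin-H EGE at 10uM (its KM) in 50mM KPO4 was preincubated with compound for 10 min at 37C. NADPH regeneration started a 60 min 37C reaction. Luciferin was read by luminescence, normalized to 57uM ketoconazole.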

[11] = molecular target: Mitogen-activated protein kinase 10 (Mus musculus) (UniProt Q61831); assay: JNK3 AlphaScreen Assay (AID 530);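 note: kinase came from lysate of stimulated human HepG2 cells; signal reports phosphorylation of biotinylated GST-cJun 1-79 at Ser73 with 10 µM ATP; % is set by controls: 0 for no effect and ±100 for the full control effect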
How it was run: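 Inhibitors reduce antibody binding to phosphorylated biotin-cJun, lowering AlphaScreen luminescence. Lysates from HepG2 cells pre-activated by IL-1beta plus TNF-alpha supplied JNK3; compounds were titrated.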

[12] = qHTS Assay for Identification of Small Molecule Agonists for Hypoxia Response Element Signaling Pathway (AID 914; active = well fitted activation curve with a large enough effect in the signal ratio, with a control signal flat, not every such curve was filed as active; the % refers to the signal ratio; note: % of control where 0% means no effect); settings: ME-180 (cervical carcinoma) HRE-bla reporter, beta-lactamase ratio, CoCl2, 17 h; activation: hits give high values
How it was run: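 A beta-lactamase reporter under hypoxia response element control in ME-180 cells served as the system. Compound titrations plus EC50 CoCl2 ran 17 h at 37 degrees Celsius; AC50 values were fitted from %Activity.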

[13] = molecular target: Cytochrome P450 3A4 (Homo sapiens) (UniProt P08684); assay: qHTS Assay for Activators of Cytochrome P450 3A4 (AID 885; active = well fitted curve in the direction sought with a large enough effect; an effect the other way counts as inactive or inconclusive; note: nearly all actives have a fitted effect of over 65% in size)
Cytochrome P450 3A4 (Homo sapiens), sequence (P08684 whole entry, looked up): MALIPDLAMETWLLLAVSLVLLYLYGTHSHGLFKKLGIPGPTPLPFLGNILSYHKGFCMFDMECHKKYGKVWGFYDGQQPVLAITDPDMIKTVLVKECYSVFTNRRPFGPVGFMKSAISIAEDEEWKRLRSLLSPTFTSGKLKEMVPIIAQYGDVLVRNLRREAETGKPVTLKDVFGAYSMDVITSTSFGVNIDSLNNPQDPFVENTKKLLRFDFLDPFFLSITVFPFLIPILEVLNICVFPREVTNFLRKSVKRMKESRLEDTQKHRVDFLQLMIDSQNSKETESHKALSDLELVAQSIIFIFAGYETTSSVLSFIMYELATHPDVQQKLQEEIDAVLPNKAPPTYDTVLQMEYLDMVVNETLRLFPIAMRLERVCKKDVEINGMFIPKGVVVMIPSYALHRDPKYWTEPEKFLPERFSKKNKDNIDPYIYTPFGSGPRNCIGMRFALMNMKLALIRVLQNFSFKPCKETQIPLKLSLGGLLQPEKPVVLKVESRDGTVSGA
How it was run: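 Signal was normalized against complete inhibition by 57 uM ketoconazole. The reaction used 20nM CYP3A4 with 25uM Luciferin-PPXE, 10-min compound preincubation and a 60-min NADPH-supported step at RT.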

[14] = qHTS Assay for Identification of Small Molecule Agonists for Thrombopoietin (TPO) Signaling Pathway (AID 917; active = well fitted curve in the direction sought with a large enough effect; an effect the other way counts as inactive or inconclusive; note: % is set by controls: 0 for no effect and ±100 for the full control effect)
How it was run: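 We measured Glycoprotein IIb promoter–luciferase output in IL-3-starved Ba/F3 murine cells expressing the human TPO receptor after 24 hrs at 37 C with compounds and 26 pM TPO.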

[15] = molecular target: Muscarinic acetylcholine receptor M1 (Rattus norvegicus) (UniProt P08482); assay: qHTS Assay for Antagonists of Acetylcholine Muscarinic M1 Receptor: Kinetic Measurement of Intracellular Calcium Response (AID 943; active = well fitted curve in the direction sought with a large enough effect; an effect the other way counts as inactive or inconclusive; note: nearly all actives have a fitted effect of over 75% in size)
Muscarinic acetylcholine receptor M1 (Rattus norvegicus), sequence (P08482 whole entry, looked up): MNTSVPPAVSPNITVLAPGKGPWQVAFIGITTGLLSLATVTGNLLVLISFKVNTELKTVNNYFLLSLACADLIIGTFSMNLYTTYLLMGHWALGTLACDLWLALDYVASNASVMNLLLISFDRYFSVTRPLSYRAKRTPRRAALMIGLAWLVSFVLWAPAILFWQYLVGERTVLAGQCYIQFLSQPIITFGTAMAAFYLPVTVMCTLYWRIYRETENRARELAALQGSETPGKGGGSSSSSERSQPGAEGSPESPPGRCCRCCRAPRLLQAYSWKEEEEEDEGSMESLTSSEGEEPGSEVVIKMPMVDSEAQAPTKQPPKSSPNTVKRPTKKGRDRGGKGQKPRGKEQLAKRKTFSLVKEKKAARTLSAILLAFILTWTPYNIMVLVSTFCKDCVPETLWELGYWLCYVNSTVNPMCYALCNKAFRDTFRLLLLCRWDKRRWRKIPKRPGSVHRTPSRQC
How it was run: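 CHO cells expressing rat M1 receptor, Fluo-4 loaded, preincubated 10 min with compound, then stimulated with EC80 carbachol (100 nM final). Kinetic calcium fluorescence over 4 min; response taken as peak over basal signal.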

[16] = molecular target: Muscarinic acetylcholine receptor M1 (Rattus norvegicus) (UniProt P08482); assay: qHTS Assay for Antagonists of Acetylcholine Muscarinic M1 Receptor: Measurement of IP-One Response (AID 944; active = well fitted curve in the direction sought with a large enough effect; an effect the other way counts as inactive or inconclusive; note: nearly all actives have a fitted effect of over 75% in size)
How it was run: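 CHO cells stably expressing rat M1, pretreated 10 min with compound, then stimulated 30 min with carbachol at EC80 (200 nM) in LiCl-containing buffer pH 7.4; IP1 accumulation read by HTRF competition (665/620 nm).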

[17] = molecular target: Pyruvate kinase (Leishmania mexicana) (UniProt Q27686); assay: qHTS Validation Assay for Inhibitors of Leishmania Mexicana Pyruvate Kinase (AID 945; active = well fitted curve in the direction sought with a large enough effect; an effect the other way counts as inactive or inconclusive;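 note: 0% = DMSO only neutral control wells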)
Pyruvate kinase (Leishmania mexicana), sequence (Q27686 2-499 E452W): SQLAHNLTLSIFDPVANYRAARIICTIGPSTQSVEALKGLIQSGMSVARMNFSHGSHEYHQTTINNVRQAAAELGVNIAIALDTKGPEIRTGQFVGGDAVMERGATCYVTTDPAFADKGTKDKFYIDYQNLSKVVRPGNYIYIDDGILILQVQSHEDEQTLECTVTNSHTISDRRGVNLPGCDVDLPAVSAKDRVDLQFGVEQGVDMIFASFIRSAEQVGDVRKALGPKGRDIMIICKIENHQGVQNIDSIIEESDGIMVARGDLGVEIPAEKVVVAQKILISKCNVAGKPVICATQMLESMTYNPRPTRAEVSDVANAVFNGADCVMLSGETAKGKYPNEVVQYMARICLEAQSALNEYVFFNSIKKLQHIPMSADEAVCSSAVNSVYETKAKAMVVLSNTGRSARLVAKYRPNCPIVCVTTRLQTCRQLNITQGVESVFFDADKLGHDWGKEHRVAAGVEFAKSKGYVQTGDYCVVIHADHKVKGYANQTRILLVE
How it was run: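 Compounds are tested as eight-point concentration series. Reactions contain 0.2 nM LmPYK E451W, 0.5 mM PEP, 0.1 mM ADP, 7 mM MgCl2 and 50 mM KCl at pH 7.2, run 1 h at room temperature, then read by PKLight luminescence.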

[18] = molecular target: Pyruvate kinase PKM (Homo sapiens) (UniProt P14618); assay: qHTS Assay for Activators of Human Muscle Pyruvate Kinase (AID 954; active = well fitted curve in the direction sought with a large enough effect, not every such curve was filed as active;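 note: 0% = uninhibited enzyme and -100% = no enzyme or full thiadiazolimine inhibition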)
Pyruvate kinase PKM (Homo sapiens), sequence (P14618 whole entry, looked up): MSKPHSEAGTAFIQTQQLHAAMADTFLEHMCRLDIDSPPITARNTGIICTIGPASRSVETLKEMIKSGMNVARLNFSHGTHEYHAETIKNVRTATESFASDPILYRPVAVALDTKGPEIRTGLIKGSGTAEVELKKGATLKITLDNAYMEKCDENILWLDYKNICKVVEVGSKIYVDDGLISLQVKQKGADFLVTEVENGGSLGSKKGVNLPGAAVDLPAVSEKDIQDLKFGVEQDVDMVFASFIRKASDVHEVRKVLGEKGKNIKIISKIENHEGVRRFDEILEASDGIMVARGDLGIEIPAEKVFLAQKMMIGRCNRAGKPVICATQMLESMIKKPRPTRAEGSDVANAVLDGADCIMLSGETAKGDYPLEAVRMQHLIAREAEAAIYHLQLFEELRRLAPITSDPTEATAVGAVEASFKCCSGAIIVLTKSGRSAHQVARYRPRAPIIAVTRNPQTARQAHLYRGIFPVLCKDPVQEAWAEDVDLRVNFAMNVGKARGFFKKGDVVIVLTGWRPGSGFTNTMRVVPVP
How it was run: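 Human PKM2 activity is measured as ATP generation, detected by luciferase-coupled luminescence. The enzyme (0.1 nM) acts on 0.5 mM PEP and 0.1 mM ADP for 1 h at ambient temperature; data are normalized to uninhibited and full-inhibition wells.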

[19] = molecular target: Alpha-galactosidase A (Homo sapiens) (UniProt P06280); assay: Counterscreen for Glucocerebrosidase Inhibitors: qHTS Assay for Human alpha-Galactosidase at pH 4.5 (AID 992; active = well fitted curve in the direction sought with a large enough effect; an effect the other way counts as inactive or inconclusive; note: 0% is about no effect)
Alpha-galactosidase A (Homo sapiens), sequence (P06280 whole entry, looked up): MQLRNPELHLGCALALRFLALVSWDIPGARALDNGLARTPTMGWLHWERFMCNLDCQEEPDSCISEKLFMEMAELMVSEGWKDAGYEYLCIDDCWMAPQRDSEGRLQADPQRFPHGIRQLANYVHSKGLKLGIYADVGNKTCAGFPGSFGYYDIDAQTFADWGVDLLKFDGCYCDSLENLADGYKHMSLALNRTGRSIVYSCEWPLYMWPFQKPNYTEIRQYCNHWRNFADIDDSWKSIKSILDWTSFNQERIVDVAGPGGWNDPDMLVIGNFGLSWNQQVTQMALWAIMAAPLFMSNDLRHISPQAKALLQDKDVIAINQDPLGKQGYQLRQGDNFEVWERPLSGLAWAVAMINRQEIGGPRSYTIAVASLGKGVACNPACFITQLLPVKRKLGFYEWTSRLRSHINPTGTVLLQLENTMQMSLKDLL
How it was run: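 Quantitative HTS: compounds tested from 0.7 nM up to 77 uM against 2 nM enzyme with 80 uM 4-MU alpha-D-galactopyranoside. The 20 min room-temperature reaction is stopped with 1M NaOH/1M glycine, pH 10.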

[20] = molecular target: alpha-glucosidase (Oryza sativa, rice) (UniProt Q653V4); assay: Counterscreen for Glucocerebrosidase Inhibitors: qHTS Assay for Rice alpha-Glucosidase at pH 5.0 (AID 997; active = well fitted curve in the direction sought with a large enough effect; an effect the other way counts as inactive or inconclusive;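 note: 0% = full activity with enzyme and -100% = basal without enzyme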)
How it was run: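 Rice alpha-glucosidase (4 nM final) with 400 uM 4-methylumbelliferyl-alpha-D-glucopyranoside in citrate buffer pH 5.0, 20 min at room temperature, stopped at pH 10; fluorescence 365/440 nm, compounds 0.7 nM–77 uM, AC50 from Hill fits.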

O=C(OCCN1CCOCC1)c1ccc2c(c1)OCCO2
inactive: activity change, negative = inhibition [1] -10% | activity change, negative = inhibition [2] 19.9% | activity, negative = inhibition [3] 6.54%

CC1(NC[C@@H](O)COc2cccc3[nH]ccc23)CCC(C(C)(C)NC(=O)CBr)CC1 (some centres not stated)
active: Potency [9] 1.26 µM
inactive: activity change, negative = inhibition [1] 7.03% [at 38 µM] | Potency [4] | activity, negative = inhibition [3] 18.1% [at 38 µM] | Potency [5] > 46 µM | Potency [6] > 46 µM | Potency [7] | Potency [8] | Potency [10]

Fc1cc(F)c(F)c(SCCc2ccncc2)c1F
inactive: activity change, negative = inhibition [1] -7.09% | activity change, negative = inhibition [2] -5.43% | activity, negative = inhibition [3] -0.589%

CC(=O)O[C@]12CC[N@+]3(C)CCCC[C@@H]3[C-]1Nc1ccccc12
inactive: activity change, negative = inhibition [1] 2.61% [at 7.69 µM] | activity change, negative = inhibition [4] -11% [at 11.4 µM] | activity, negative = inhibition [3] 1.87% [at 7.69 µM] | Potency [5] > 46 µM | Potency [6] > 9.22 µM | activity change, negative = inhibition [11] 4.94% [at 11.4 µM] | Potency [7] | activation [12] 4.44%

O=C1[C@@H]2C=CC=CC2=NC(=S)N1CCN1CCC(=C(c2ccc(F)cc2)c2ccc(F)cc2)CC1
inactive: activity change, negative = inhibition [1] 26.4% [at 38 µM] | Potency [4] | activity, negative = inhibition [3] 6.96% [at 38 µM] | Potency [5] > 46 µM | Potency [6] > 46 µM | Potency [11] | Potency [13] | Potency [14] | Potency [15] | Potency [16] | Potency [17] | outcome [18] | outcome [19] | outcome [20]

COC(=O)c1ccc(Cn2nnc3c(sc4nc(N5CCOCC5)c5c(c43)CCCC5)c2=O)o1
inactive: activity change, negative = inhibition [1] 0.759% | activity change, negative = inhibition [2] -21.1% | activity, negative = inhibition [3] -4.56%

COc1ccc2c(c1)CN([C@H](C)[C@@H]1CC[C@@H]3[C@H]4CC[C@H]5C[C@@H](O)CC[C@@]5(C)[C@H]4CC[C@]31C)CO2
inactive: activity change, negative = inhibition [1] 23.1% [at 7.69 µM] | activity change, negative = inhibition [4] -18% [at 2.29 µM] | activity, negative = inhibition [3] -2.48% [at 7.69 µM] | Potency [5] > 46 µM | Potency [6] > 9.22 µM | activity change, negative = inhibition [11] -1.53% [at 11.4 µM] | Potency [7] | activation [12] 15.9%

CCOc1cccc(-c2nnc3sc(-c4ccc(C)cc4)nn23)c1
inactive: activity change, negative = inhibition [1] 18.5% | activity change, negative = inhibition [2] -19.6% | activity, negative = inhibition [3] 24.1%

CN1CCc2c(c3c(n2C)CCN(C)[C@@H]3c2cccnc2)[C@H]1c1cccnc1
inactive: activity change, negative = inhibition [1] 5.56% | activity change, negative = inhibition [2] 8.24% | activity, negative = inhibition [3] 9.53%

Nc1nonc1OCCc1ccccc1
inactive: activity change, negative = inhibition [1] 2.66% | activity change, negative = inhibition [2] 3.18% | activity, negative = inhibition [3] -6.28%
